# Experimental data: PubChem BioAssay (NCATS)
# Inconclusive results are not listed. Entries that show only a call come without a potency. Calls of active or inactive are those of the source. Calls come from the whole dose curve; as a rule, active = well fitted curve in the direction sought with a large enough effect; inconclusive = small, poorly fitted or top-dose-only effect, or another doubt; inactive = no such curve, though single readings can be large; an effect the other way counts as inactive or inconclusive.
# Assays:
# [1] = Quantitative High-Throughput drug screen in 47 multiple myeloma cell lines against the NCATS MIPE library collection: JJN3_DSMZ cell viability assay (AID 1918966; note: potency is the fitted concentration of half-maximal effect; nearly all actives have a fitted effect of over 50% in size)
# In short: (§1)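 Inhibition of cell viability is measured here. Each line was plated at 500 cells per well, treated with MIPE 4.0 drugs, kept 48 hours at 37C, then assayed for ATP content by CellTiter-Glo luminescence.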
# [2] = Quantitative High-Throughput drug screen in 47 multiple myeloma cell lines against the NCATS MIPE library collection: MM1S_ATCC cell viability assay (AID 1918980); note: nearly all actives have a fitted effect of over 45% in size; note: potency is the fitted concentration of half-maximal effect
# In short: (§2)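 ATP-based luminescence (CellTiter-Glo, 5 min RT incubation) quantified surviving cells following two days' treatment with MIPE 4.0 agents at 37 °C, 5% CO2.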
# [3] = Quantitative High-Throughput drug screen in 47 multiple myeloma cell lines against the NCATS MIPE library collection: H1112_PLB cell viability assay (AID 1918967; note: nearly all actives have a fitted effect of over 30% in size; note: potency is the fitted concentration of half-maximal effect)
# In short: as §1
# [4] = Quantitative High-Throughput drug screen in 47 multiple myeloma cell lines against the NCATS MIPE library collection: Karpas25_ECACC cell viability assay (AID 1918968; note: nearly all actives have a fitted effect of over 35% in size; note: potency is the fitted concentration of half-maximal effect)
# In short: as §1
# [5] = Quantitative High-Throughput drug screen in 47 multiple myeloma cell lines against the NCATS MIPE library collection: KMS27_JCRB cell viability assay (AID 1918970); conditions: KMS27 myeloma cells, CellTiter-Glo ATP viability, 48 h; viability (% of DMSO): at 45.8 µM (top of the series); note: nearly all actives have a fitted effect of over 30% in size
# In short: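 CellTiter-Glo luminescence after 48 h drug exposure at 37 °C; 500 cells/well, 1536-well format, pin-tool compound addition; DMSO = 100%, media-only = 0% viability.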
# [6] = Quantitative High-Throughput drug screen in 47 multiple myeloma cell lines against the NCATS MIPE library collection: KMS12PE_JCRB cell viability assay (AID 1918972); note: nearly all actives have a fitted effect of over 30% in size; note: potency is the fitted concentration of half-maximal effect
# In short: as §1
# [7] = Quantitative High-Throughput drug screen in 47 multiple myeloma cell lines against the NCATS MIPE library collection: MOLP8_DSMZ cell viability assay (AID 1918977); note: nearly all actives have a fitted effect of over 45% in size; note: potency is the fitted concentration of half-maximal effect
# In short: as §2
# [8] = Quantitative High-Throughput drug screen in 47 multiple myeloma cell lines against the NCATS MIPE library collection: OCIMY1_PLB cell viability assay (AID 1918979); note: nearly all actives have a fitted effect of over 35% in size
# In short: as §2
# [9] = Quantitative High-Throughput drug screen in 47 multiple myeloma cell lines against the NCATS MIPE library collection: LP1_DSMZ cell viability assay (AID 1918982); note: nearly all actives have a fitted effect of over 35% in size
# In short: as §2
# [10] = Quantitative High-Throughput drug screen in 47 multiple myeloma cell lines against the NCATS MIPE library collection: KMS28PE_JCRB cell viability assay (AID 1918983); note: nearly all actives have a fitted effect of over 35% in size
# In short: as §2
# [11] = Quantitative High-Throughput drug screen in 47 multiple myeloma cell lines against the NCATS MIPE library collection: L363_DSMZ cell viability assay (AID 1918984); conditions: L363 myeloma viability, CellTiter-Glo ATP luminescence, 48 h; viability (% of control): at 45.8 µM (top of the series); note: nearly all actives have a fitted effect of over 40% in size
# In short: as §2
# [12] = Quantitative High-Throughput drug screen in 47 multiple myeloma cell lines against the NCATS MIPE library collection: MMM1_PLB cell viability assay (AID 1918976); note: nearly all actives have a fitted effect of over 35% in size; note: potency is the fitted concentration of half-maximal effect
# In short: as §2
# [13] = Quantitative High-Throughput drug screen in 47 multiple myeloma cell lines against the NCATS MIPE library collection: NCIH929_DSMZ cell viability assay (AID 1918978); note: nearly all actives have a fitted effect of over 35% in size; note: potency is the fitted concentration of half-maximal effect
# In short: as §2
# [14] = Quantitative High-Throughput drug screen in 47 multiple myeloma cell lines against the NCATS MIPE library collection: MM1R_ATCC cell viability assay (AID 1918981); note: nearly all actives have a fitted effect of over 35% in size; note: potency is the fitted concentration of half-maximal effect
# In short: as §2
# [15] = Quantitative High-Throughput drug screen in 47 multiple myeloma cell lines against the NCATS MIPE library collection: KMS21BM_JCRB cell viability assay (AID 1918974); conditions: ATP luminescence, 48 h; viability: at 45.8 µM (top of the series)
# In short: as §1
# [16] = Quantitative High-Throughput drug screen in 47 multiple myeloma cell lines against the NCATS MIPE library collection: KMS26_JCRB cell viability assay (AID 1918975); note: nearly all actives have a fitted effect of over 45% in size
# In short: (§3)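 Approved and investigational drugs from MIPE 4.0 were added by pin tool to 500 cells per well. After 48 hours at 37C, ATP-based CellTiter-Glo luminescence indicated remaining viability.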
# [17] = Quantitative High-Throughput drug screen in 47 multiple myeloma cell lines against the NCATS MIPE library collection: KMS34_JCRB cell viability assay (AID 1918985); note: nearly all actives have a fitted effect of over 40% in size; note: potency is the fitted concentration of half-maximal effect
# In short: as §2
# [18] = Quantitative High-Throughput drug screen in 47 multiple myeloma cell lines against the NCATS MIPE library collection: KMS12BM_JCRB cell viability assay (AID 1918971)
# In short: as §3
# [19] = Quantitative High-Throughput drug screen in 47 multiple myeloma cell lines against the NCATS MIPE library collection: KMS20_JCRB cell viability assay (AID 1918973); note: nearly all actives have a fitted effect of over 45% in size
# In short: as §1
smiles,measurement,setting,value
C=CC(=O)Nc1cccc(Sc2nc(Nc3ccc(N4CCN(C)CC4)cc3)ncc2Cl)c1,Potency,[1],37.2 µM (active)
same,Potency,[2],18.7 µM (active)
O=C(O)C1=CO[C@@H](O[C@@H]2O[C@H](CO)[C@H](O)[C@H](O)[C@H]2O)[C@@H]2C(CO)=CC[C@H]12,Potency,[3],inactive
same,Potency,[4],inactive
same,Potency,[5],inactive
same,Potency,[6],0.0743 µM (active)
same,Potency,[7],inactive
same,Potency,[8],inactive
same,Potency,[2],16.6 µM (active)
same,Potency,[9],inactive
same,Potency,[10],inactive
same,Potency,[11],inactive
NC(=O)c1ccc(N(C(N)=O)c2c(F)cccc2F)nc1-c1ccc(F)cc1F,Potency,[3],5.26 µM (active)
same,Potency,[4],7.43 µM (active)
same,Potency,[5],inactive
same,Potency,[6],inactive
same,Potency,[12],inactive
same,Potency,[13],5.26 µM (active)
same,Potency,[14],inactive
same,Potency,[9],inactive
same,Potency,[10],inactive
NC(=O)c1ncn([C@@H]2O[C@H](CO)[C@@H](O)[C@@H]2O)n1,Potency,[3],inactive
same,Potency,[4],inactive
same,Potency,[5],inactive
same,Potency,[15],inactive
same,Potency,[16],inactive
same,Potency,[13],inactive
same,Potency,[2],8.33 µM (active)
same,Potency,[9],inactive
same,Potency,[10],inactive
CC(C)(F)C[C@H](N[C@@H](c1ccc(-c2ccc(S(C)(=O)=O)cc2)cc1)C(F)(F)F)C(=O)NC1(C#N)CC1,Potency,[3],inactive
same,Potency,[4],inactive
same,Potency,[5],inactive
same,Potency,[13],inactive
same,Potency,[2],inactive
same,Potency,[14],inactive
same,Potency,[9],inactive
same,Potency,[17],inactive
COc1ccc2c(c1)CC[C@H]1[C@@H]2CC[C@]2(C)[C@@H](NCCCCCCN3C(=O)C=CC3=O)CC[C@H]12,Potency,[3],inactive
same,Potency,[4],inactive
same,Potency,[6],inactive
same,Potency,[8],inactive
same,Potency,[10],inactive
same,Potency,[17],inactive
O=C(O)CCNc1cc(N2CCc3ccccc3CC2)nc(-c2ccccn2)n1,Potency,[3],inactive
same,Potency,[4],16.6 µM (active)
same,Potency,[18],0.0372 µM (active)
same,Potency,[6],inactive
same,Potency,[16],inactive
same,Potency,[13],inactive
same,Potency,[8],inactive
same,Potency,[14],16.6 µM (active)
same,Potency,[9],inactive
CC(=O)OCC(=O)[C@@]1(O)CC[C@H]2[C@@H]3CCC4=CC(=O)C=C[C@]4(C)[C@@H]3[C@@H](O)C[C@@]21C,Potency,[3],inactive
same,Potency,[4],0.526 µM (active)
same,Potency,[5],inactive
same,Potency,[18],0.187 µM (active)
same,Potency,[6],inactive
same,Potency,[12],2.64 µM (active)
same,Potency,[7],2.35 µM (active)
same,Potency,[13],0.187 µM (active)
same,Potency,[8],inactive
same,Potency,[2],0.118 µM (active)
same,Potency,[10],inactive
same,Potency,[17],0.209 µM (active)
O=C(c1ccc(C(=O)N2CCC(N3CCCC3)CC2)c(Nc2ccccc2)c1)N1CCC(N2CCCC2)CC1,Potency,[3],inactive
same,Potency,[4],inactive
same,Potency,[6],inactive
same,Potency,[19],inactive
same,Potency,[15],inactive
same,Potency,[7],inactive
same,Potency,[13],inactive
same,Potency,[14],inactive
same,Potency,[9],inactive
same,Potency,[11],inactive
